Screens from PubChem BioAssay.
In the library only some 3.2% were active in any assay of this set; here they are far more common.
Vaccinia Venus: vaccinia inhibition (Venus reporter). Vaccinia virus Venus reporter expression, fluorescence. Potency, µM (series often up to 36.5 µM), actives largely listed as inhibitors. hit rate 0.46% among 330,000. AID 720580; calls by dose curve; tested in A549 cells; note: nearly all actives have a fitted effect of over 30% in size
Lassa entry inh: inhibitors of Lassa virus binding or cell entry; Potency, µM (series often up to 37.9 µM), actives largely listed as inhibitors; Lassa virus pseudotype entry inhibition, cell reporter; hit rate 1.2% among 300,000; calls by dose curve; tested in HEK293 cells; note: nearly all actives have a fitted effect of over 50% in size
FMDV inh: blocks foot and mouth disease virus. FMDV antiviral cell-based qHTS. Potency, µM (titrated, usually from 57.9 µM), actives largely listed as inhibitors. hit rate 1.2% among 410,000. AID 1159524; calls by dose curve; tested in HEK293T cells; note: read-out not given here; nearly all actives have a fitted effect of over 45% in size
Vaccinia mCherry: vaccinia inhibition (mCherry reporter); Potency, µM (doses to about 36.5 µM), hits mostly inhibitors; AID 720579; hit rate 0.63% among 310,000; Vaccinia virus mCherry reporter infection, fluorescence; calls by dose curve; tested in A549 cells; note: nearly all actives have a fitted effect of over 35% in size
MARV entry inh: Marburg virus entry inhibition. Marburg virus pseudotyped entry inhibition, cell reporter. Potency, µM (series often up to 37.8 µM), usual class: inhibitors. hit rate 1.8% among 300,000. AID 540276; calls by dose curve; tested in HEK293 cells
Each line names hits and unclear results; the compound was inactive in the other large screens.

CCOC(=O)[C@]12Cc3cc(C)ccc3[C@H]1N(CCC(=O)OC)C(=O)c1ccccc12	Vaccinia Venus inconclusive, FMDV inh 14µM, Vaccinia mCherry inconclusive (no result: Lassa entry inh, MARV entry inh)
Cc1cc2ccccc2cc1C(=O)c1ccccc1	MARV entry inh inconclusive
COc1ccc(NC(=O)/C(Cl)=C(/Cl)S(=O)Cc2ccccc2Cl)cn1 (stereo not given)	Vaccinia Venus 2.8µM, Lassa entry inh inconclusive, FMDV inh 3.2µM, Vaccinia mCherry 2µM, MARV entry inh inconclusive
CCCCCCCCn1ccc(=N)cc1	Lassa entry inh inconclusive, FMDV inh inconclusive, MARV entry inh inconclusive
CCc1ccc(/C=C/c2c[nH]c3ccccc23)[n+](CC)c1	Lassa entry inh 13µM, FMDV inh inconclusive, MARV entry inh inconclusive
Cc1[nH]c2ccccc2c1C(=O)CSc1nc2cc(S(=O)(=O)N3CCCCC3)ccc2o1	Lassa entry inh inconclusive, MARV entry inh 7.3µM (no result: Vaccinia Venus, Vaccinia mCherry)
Cc1cc(N2CCN(S(=O)(=O)c3ccc(Cl)cc3)CC2)c2ccccc2n1	Vaccinia Venus inconclusive, Lassa entry inh 16.4µM, Vaccinia mCherry inconclusive, MARV entry inh inconclusive (no result: FMDV inh)
CC(C(=O)c1ccc(-c2ccccc2)cc1)[n+]1ccccc1 (stereo not given)	Lassa entry inh inconclusive, MARV entry inh 10µM
CN(C)CC1CCC/C(=C\c2ccc(OC(=O)c3ccc(Cl)cc3)cc2)C1=O (stereo not given)	Vaccinia Venus inconclusive, Lassa entry inh inconclusive, FMDV inh inconclusive, MARV entry inh inconclusive
COc1cccc(CN(C)CC2CCCN(CCc3ccccc3C)C2)c1 (stereo not given)	none (no result: Vaccinia Venus, Lassa entry inh, Vaccinia mCherry, MARV entry inh)
CC12CCC(=O)N1C(C(=O)NCc1ccc(Cl)cc1Cl)CS2 (stereo not given)	none
O=[N+]([O-])c1cc(C(F)(F)F)ccc1Sc1nccn1Cc1ccccc1	none
CC1=C(CC/C(C)=N/NC(N)=S)C(C)(C)CCC1	Lassa entry inh inconclusive, MARV entry inh 20.6µM (no result: Vaccinia Venus, Vaccinia mCherry)
CCCCc1ccc(NC(=O)c2cnccn2)cc1	Lassa entry inh 11µM, Vaccinia mCherry inconclusive, MARV entry inh 7.9µM
COc1ccc(/C=C/C(O)=C2/C(=O)N(C)C3(C)CC2c2ccccc2O3)cc1 (stereo not given)	Lassa entry inh inconclusive, FMDV inh 14µM, MARV entry inh 8.2µM (no result: Vaccinia Venus, Vaccinia mCherry)
COC(=O)[C@@H]1CCCN1Cc1ccc2c(c1)CN(Cc1ccc(OC)c(C)c1)CCO2	none (no result: Lassa entry inh, MARV entry inh)
Cc1cccc(N2CCN(C(=O)c3cn(CC(C)C)c(=O)c4c3c3ccccc3n4C)CC2)c1C	Vaccinia Venus inconclusive, Vaccinia mCherry inconclusive
Cc1cnc(-n2ncc(C(=O)N(C)CCc3ccccn3)c2-c2cccs2)nc1-c1ccc(F)cc1	none (no result: Lassa entry inh, MARV entry inh)
COc1ccc(COc2cc(-c3cccc(OC)c3)nc3ccc(NC(=O)c4cccnc4)cc23)cc1	Lassa entry inh 15µM
CC(C)(C)c1ccc(C(=O)NCc2ccc(Cl)cc2)cc1	Vaccinia Venus inconclusive (no result: FMDV inh)
CC1=C[C@@H](COCc2ccccc2)O[C@@]2(C1)C(=O)N(Cc1ccc(Br)cc1)c1ccccc12	Lassa entry inh inconclusive (no result: Vaccinia Venus, FMDV inh, Vaccinia mCherry)
Cc1ccc(NC(=O)COC(=O)/C(=C/c2cccs2)c2cccs2)cc1S(=O)(=O)N(C)C	Lassa entry inh 11.2µM, MARV entry inh inconclusive
CCOC(=O)c1ccc(NC(=O)Cn2ncc(Cl)c(Cl)c2=O)cc1	Vaccinia Venus inconclusive, Lassa entry inh inconclusive, FMDV inh 39.8µM, Vaccinia mCherry inconclusive, MARV entry inh 3.16µM
COc1ccc(-c2cc(-c3ccccc3)[n+](C)c(-c3ccccc3)c2)cc1	Lassa entry inh inconclusive, FMDV inh inconclusive, MARV entry inh 6.31µM
CCCCC[C@H]1C[C@@H](CC#CCN2CCOCC2)C(=O)O1	none (no result: Vaccinia Venus, Lassa entry inh, FMDV inh, Vaccinia mCherry)
COc1cccc(N2CCN(C(=O)c3cnn(-c4ccccc4Cl)c3C3CCN(C(=O)OC(C)(C)C)CC3)CC2)c1	Lassa entry inh inconclusive (no result: MARV entry inh)
C=C1C(=O)OC2C1CCC(C)C1C=CC(=O)C12C (stereo not given)	Vaccinia Venus inconclusive, Lassa entry inh inconclusive, FMDV inh inconclusive, Vaccinia mCherry 11µM, MARV entry inh 11µM
O=C(Cc1ccc(Cl)cc1)Nc1ncc([N+](=O)[O-])s1	MARV entry inh inconclusive
Cc1nn(-c2ccccc2)c(C)c1C(=O)OC(C)C(=O)NC1CCCCC1 (stereo not given)	Lassa entry inh 5µM, FMDV inh inconclusive, MARV entry inh inconclusive
O=[N+]([O-])c1ccc(S(=O)(=O)CC(CN2CCOCC2)N2CCOCC2)cc1 (stereo not given)	Vaccinia Venus inconclusive, Lassa entry inh inconclusive, Vaccinia mCherry inconclusive, MARV entry inh inconclusive
O=C(COC(=O)c1ccccc1C(=O)c1ccc(Cl)c([N+](=O)[O-])c1)NC1CCCCCC1	Lassa entry inh 18µM, FMDV inh inconclusive, MARV entry inh 4.1µM (no result: Vaccinia Venus, Vaccinia mCherry)
COc1ccc(/C=C2\SC(=O)N(CCCC(=O)Nc3cc(Cl)ccc3C(=O)O)C2=O)cc1	Lassa entry inh 0.4µM, FMDV inh 0.28µM, MARV entry inh 1.3µM
O=C(/C=C/c1ccc([N+](=O)[O-])s1)N1CCCCC1	Vaccinia Venus 14µM, Lassa entry inh inconclusive, Vaccinia mCherry inconclusive, MARV entry inh 8.9µM
CCCn1c(SCC(=O)Nc2cccc(S(=O)(=O)NC3=NCCCCC3)c2)nc2ccccc2c1=O	FMDV inh 32µM, MARV entry inh inconclusive
CCC(C)NC(=O)CN(c1ccc(Cl)c(Cl)c1)S(C)(=O)=O (stereo not given)	none
COc1cccc(N2CCN(C(=O)c3cnn(-c4ccc(C)cc4C)c3C3CCN(C(=O)OC(C)(C)C)CC3)CC2)c1	Lassa entry inh 1.12µM, FMDV inh inconclusive (no result: MARV entry inh)
CCOC(=O)c1c(O)c2cc(Cl)ccc2n(CC)c1=O	Vaccinia mCherry inconclusive
COc1ccc(C(=O)NNC(=O)c2ccc(C(C)(C)C)cc2)cc1	none
CC(=NNC(=S)N1CCN(c2ccccn2)CC1)c1nccs1	Vaccinia Venus inconclusive, Lassa entry inh inconclusive, Vaccinia mCherry 2.82µM, MARV entry inh inconclusive
COc1cc2nc(N3CCCCC3)nc(NC3CC3)c2cc1OC	none (no result: Lassa entry inh, FMDV inh, MARV entry inh)
CCOC(=O)[C@]12Cc3cc(OC)ccc3[C@H]1N(CC(=O)OC)C(=O)c1ccccc12	none (no result: Lassa entry inh, MARV entry inh)
Oc1ccc2c(c1)oc1cc(O)ccc12	Vaccinia Venus inconclusive, Lassa entry inh inconclusive, Vaccinia mCherry 10µM
COc1ccc(NC(=O)c2ccc(Cl)c(S(=O)(=O)N3CCc4ccccc4C3)c2)cn1	Lassa entry inh inconclusive, FMDV inh 20µM, MARV entry inh inconclusive (no result: Vaccinia Venus, Vaccinia mCherry)
CCOC(=O)Cc1ccc(NC(=O)c2ccc(C(C)(C)C)cc2)cc1	Vaccinia Venus inconclusive, Lassa entry inh 13µM, FMDV inh 18µM, Vaccinia mCherry inconclusive, MARV entry inh 13µM
O=Cc1cc(OCc2ccccc2)ccc1[B-](F)(F)F	Vaccinia mCherry inconclusive (no result: Lassa entry inh, MARV entry inh)
CCc1ccccc1NC(=O)CN(C)C(=O)Cn1cnc2ccc(Cl)cc2c1=O	none
C#CCOCCOCCOCCNc1nc(N2CCN(C(=O)CCCCCCCCCCNC(=O)[C@@H](CCSC)n3cc(CCO)nn3)CC2)nc(N2CCN(C(=O)CCCCCCCCCCNC(=O)[C@H]([C@@H](C)CC)n3cc(CCCCN=C(N)N)nn3)CC2)n1	Vaccinia Venus 8.91µM, FMDV inh inconclusive, Vaccinia mCherry inconclusive (no result: Lassa entry inh, MARV entry inh)
COc1ccc(-c2sc(N)nc2-c2ccccc2)cc1	none (no result: Lassa entry inh, FMDV inh, MARV entry inh)
Cc1nn2c(=O)cc(COC(=O)c3cccc(NC(=O)COc4ccc(C)c(C)c4)c3)nc2s1	none (no result: MARV entry inh)
O=C(/C=C/c1ccc([N+](=O)[O-])s1)N1CCCC1	Vaccinia Venus 13µM, Vaccinia mCherry inconclusive (no result: Lassa entry inh, MARV entry inh)
Cc1cc(C(=O)Nc2cccc(C(=O)O)c2)c(C)o1	none (no result: Vaccinia Venus, Vaccinia mCherry)
